# Assay outcomes (PubChem)
# The list is not random: actives were taken first. Their share in the collection is about 4.1%.
# ssDAF12 agonist: activators of S. stercoralis DAF-12 nuclear receptor; actives 1% (n = 370,000); AID 652126; HEK293 ssDAF-12/GRIP1 lit1-tk-luc reporter, luminescence; % of 3 µM dafachronic acid response; activation, % at 6.8 µM;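 active means activation above the mean over all tested compounds plus 3 SD, cut at about 0.9% in these data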;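 further: 0% = DMSO-only wells and 100% = 3 µM delta7-dafachronic acid wells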
# DAX1 inh-1: inhibitors of DAX1 repression of SF-1 activated StAR promoter; HEK293T StAR-luciferase reporter, SF-1/DAX-1 repression relief; inhibition, % at 6.8 µM; actives 1.1% (n = 370,000); AID 652010;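 active means inhibition above the mean over all tested compounds plus 3 SD, cut at about 3.6% in these data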;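 further: 0% = DAX-1 cells with DMSO and 100% = cells lacking DAX-1 with DMSO; higher inhibition means more luminescence from relief of DAX-1 repression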
# DAX1 inh-2: NR0B1 (DAX1) inhibition; P51843; HEK293 Gal4-DAX1 luciferase reporter, luminescence; inhibition, % at 6.75 µM; actives 0.99% (n = 340,000);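 active means inhibition above the mean over all tested compounds plus 3 SD, cut at about 4.2% in these data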;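 further: 0% = DAX1-transfected cells with DMSO and 100% = empty-vector control cells with DMSO; inhibition shows as a rise in luminescence from relieved DAX1 repression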
# Target sequence (P51843 207-470 limits assumed): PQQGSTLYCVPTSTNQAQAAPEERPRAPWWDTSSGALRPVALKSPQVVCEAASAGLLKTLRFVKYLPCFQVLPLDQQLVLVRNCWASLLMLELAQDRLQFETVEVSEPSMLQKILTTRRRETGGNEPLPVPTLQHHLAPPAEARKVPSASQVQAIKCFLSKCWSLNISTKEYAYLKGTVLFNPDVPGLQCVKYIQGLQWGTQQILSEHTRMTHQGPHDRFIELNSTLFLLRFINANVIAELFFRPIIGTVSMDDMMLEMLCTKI
# hcDAF-12 act: activates DAF-12 receptor from parasite H. contortus; AID 652067; activation, % at 6.8 µM; actives 1.4% (n = 370,000); HEK293 hcDAF-12 lit1-tk-luc reporter, luminescence; 0% DMSO, 100% Δ7-dafachronic acid;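 active means activation above the mean of all tested compounds plus 3 SD, cut at about 5.5% in these data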;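 further: 100% = response to 3 µM Δ7-dafachronic acid high control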
# hgDAF-12 ag: agonists of H. glycines DAF-12 nuclear receptor | HEK293 GAL4-hgDAF12 UAS-luciferase reporter, agonist luminescence; normalized to butyrate control | actives 1.8% (n = 370,000) | activation, % at 6.8 µM;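 active means activation above a cutoff set at the mean of all screened compounds plus 3 SD, cut at about 10% in these data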;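 further: 0% = DMSO wells and 100% = sodium butyrate wells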
# LXR ag: counter-screen for hcDAF-12 agonists: agonists of human LXR-beta; 3,400 tested, under 10 active; AID 743027; activation, % at 6.8 µM; HEK293 Gal4-LXR tk-luc reporter, luminescence, 24 h; normalized: DMSO 0%, positive control 100%; shares compounds with hcDAF-12 act;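 active means mean percent activation of the reporter above a cutoff set as the average over tested compounds plus their standard deviation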
# Target sequence (P55055 whole entry, looked up, the tested form may be a part): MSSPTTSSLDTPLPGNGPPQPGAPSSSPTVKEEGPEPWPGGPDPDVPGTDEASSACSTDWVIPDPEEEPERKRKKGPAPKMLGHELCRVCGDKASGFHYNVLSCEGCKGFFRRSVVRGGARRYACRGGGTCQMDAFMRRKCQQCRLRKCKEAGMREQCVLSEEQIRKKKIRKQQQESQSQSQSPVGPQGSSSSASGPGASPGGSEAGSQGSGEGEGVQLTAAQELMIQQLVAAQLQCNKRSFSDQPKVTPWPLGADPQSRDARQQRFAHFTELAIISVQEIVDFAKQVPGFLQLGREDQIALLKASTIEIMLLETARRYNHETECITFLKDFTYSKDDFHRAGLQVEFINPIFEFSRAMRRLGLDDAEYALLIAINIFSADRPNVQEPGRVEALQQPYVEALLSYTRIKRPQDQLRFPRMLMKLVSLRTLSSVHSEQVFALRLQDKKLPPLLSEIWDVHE
# hcDAF12 ag: hcDAF-12 agonism, confirmation assay | HEK293 hcDAF-12 lit1-tk-luc reporter, luminescence; % of Δ7-dafachronic acid response | activation, % at 6.8 µM | actives 61% (n = 3,400) | shares compounds with hcDAF-12 act;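 active means mean activation across triplicate tests above the threshold derived from the earlier primary screen, cut at about 5.5% in these data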;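 further: 0% = DMSO only wells and 100% = 3 µM Δ7-dafachronic acid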
# Starred values were filed as active, the others as inactive; / = no result given.
SMILES,ssDAF12 agonist,DAX1 inh-1,DAX1 inh-2,hcDAF-12 act,hgDAF-12 ag,LXR ag,hcDAF12 ag
c1ccc2[nH]c(-c3cnco3)cc2c1,0.8,-0.5,0.7,6.7*,0.8,0.0,7.3*
Nc1ccc(C#Cc2ccccc2)cc1,-2.0,-1.0,1.2,-2.0,-0.8,/,/
Cc1cc(C)c(CN2CCN(C(=O)Cn3cc(C)c(=O)[nH]c3=O)CC2)c(C)c1,-1.3,-1.0,/,-1.4,-1.7,/,/
Nc1c(Cl)ncnc1N/N=C/c1ccnc2ccccc12,-1.4,0.1,-0.9,-0.2,7.8,/,/
COCc1c(C(=O)Nc2nc(C)cs2)oc2ccccc12,0.0,0.0,-1.6,6.8*,2.6,0.1,5.7*
COc1ccccc1-c1nnc(SCc2nc3ccccc3s2)n1C,0.6,-0.1,2.2,8.6*,1.5,-0.1,2.8
CC(C)(C)C(=O)N1CCC[C@]2(CC[C@H](CCC#N)O2)C1,-0.8,0.4,/,1.1,0.8,/,/
O=C(O)c1cccc(N/N=C/c2sc(N3CCOCC3)nc2-c2ccccc2)c1,-0.6,1.1,-0.5,7.5*,8.9,0.5,3.4
CCOC(=O)CCCCCC(=O)Nc1ccc2c(c1)C(=O)N([C@H](C)CO)C[C@@H](C)[C@@H](CN(C)S(=O)(=O)c1ccc(C)cc1)OCCCC[C@H](C)O2,-0.7,-1.0,/,-0.1,-0.7,/,/
O=C(CC1C(=O)NCCN1Cc1ccccc1)NCCCOc1cccnc1 (stereo not drawn),-0.8,1.3,0.9,13.9*,0.6,-0.2,-0.1
COC(=O)CC(=O)CC(NS(=O)(=O)c1ccc(C)cc1)c1ccccc1 (stereo not drawn),-1.2,0.0,/,-1.5,1.0,/,/
COc1ccc2nc(N3C(=O)CNC3=S)sc2c1,-0.3,1.0,3.1,8.4*,8.4,0.7,4.8
Nc1c2c(nc3cccc(Cl)c13)N(c1ccccc1)CC2,1.1*,0.3,0.9,7.2*,0.1,0.2,7.4*
COc1ccc(Cn2nnc(C(=O)Nc3ccc4c(c3)OCCO4)c2N)cc1Br,-0.9,-4.4,-0.8,-0.6,3.3,/,/
COc1ccc(-c2cc(C(=O)N3CCCCCC3)no2)cc1,-0.3,2.0,6.2*,7.6*,9.1,1.2,4.3
Cc1ccc(C(=O)OCc2cc(=O)n3ccsc3n2)s1,-0.9,-1.0,-0.9,0.4,4.5,/,/
COc1ccc(C2c3ccccc3NC3C2C(=O)N(Cc2ccc(OC)cc2OC)[C@H]3Cc2ccccc2)cc1 (stereo partly drawn),-1.6,-1.5,/,-1.4,4.0,/,/
CN(C(=O)c1ccco1)c1nnc(-c2ccc(F)cc2)s1,0.1,1.1,1.4,4.7,8.9,/,/
COc1cccc(NC=C2C(=O)OC(C)(C)OC2=O)c1,-1.2,-0.7,-1.7,0.8,2.1,/,/
COC(CNC(=O)[C@H](Cc1ccccc1)NCC(=O)NC1CCCCC1)OC,-1.7,/,/,1.4,0.3,/,/
FC(F)(F)c1nc2ccccc2c2nc3ccccc3n12,-0.8,-0.2,1.8,8.3*,6.5,-0.2,3.2
CCCCOc1ccc(C(=O)NC2CCCCN(Cc3ccc(C)cc3)C2=O)cc1 (stereo not drawn),-1.9,-3.4,/,-3.4,-0.8,/,/
COc1ccc(NC(=O)Nc2nnc(-c3ccco3)s2)cc1,1.2*,1.8,2.6,8.3*,11.7*,0.9,9.0*
Cc1cc(C(=O)N/N=C/c2c(C)nn(-c3ccccc3)c2Cl)n[nH]1,-1.3,0.0,/,0.8,2.8,/,/
Cn1c(SCc2nc3ccccc3s2)nnc1-c1cccs1,1.5*,0.5,1.2,7.1*,6.5,0.1,4.2
SMILES,ssDAF12 agonist,DAX1 inh-1,DAX1 inh-2,hcDAF-12 act,hgDAF-12 ag,LXR ag,hcDAF12 ag
CN(CC#Cc1ccccc1)C(N)=NC(=O)/C=C/c1cccc(C(F)(F)F)c1,-1.6,-0.1,/,-2.2,-3.0,/,/
COc1ccccc1N1CCN(C(=O)c2ccc3c(c2)nc(C)n3-c2cc(OC)c(OC)c(OC)c2)CC1,-1.5,-0.8,/,-0.6,-0.9,/,/
CCOc1ccc2nc(NC(=O)c3ccccn3)sc2c1,-1.4,-1.8,-4.3,2.3,-5.7,/,/
C[C@@H]1CN([C@H](C)CO)C(=O)c2cc(NS(=O)(=O)c3ccccc3)ccc2O[C@@H](C)CCCCO[C@@H]1CN(C)Cc1ccc(Cl)c(Cl)c1,-0.6,0.1,/,6.7*,-2.2,-0.3,1.0
Oc1cccc2ccc(/C=C/c3ccccc3Cl)nc12,0.8,0.0,1.9,7.1*,10.2,1.2,6.5*
COc1ccc(-c2cc(-c3ccc(C)cc3)n[nH]2)c(O)c1,0.4,3.6,5.8*,6.9*,13.1*,1.0,2.4
COc1ccc(Cl)cc1/C=C/c1ccc2cccc(O)c2n1,0.3,-0.5,-0.1,7.7*,6.4,0.1,3.3
Cc1cc(OCC(=O)NC(C)C)ccc1Cl,-0.7,0.5,0.2,-2.2,-2.3,/,/
N/C(=N\OC(=O)c1ccco1)c1ccccc1,-0.6,3.1,3.7,3.0,8.4,/,/
O=C(OCc1cn(Cc2ccc(C(F)(F)F)cc2)nn1)N1CCCC1,-1.4,0.5,/,-1.4,0.1,/,/
NC(=O)C1CC(=O)N(c2ccc(OCc3ccccc3Cl)cc2)C1 (stereo not drawn),0.0,0.4,-1.0,7.3*,5.6,-0.1,0.4
C[C@H]1[C@@H](OC(=O)Nc2ccccc2C(F)(F)F)CC[C@@]23CCCN2C(=O)CCC[C@@H]13,-1.9,/,/,-0.1,0.8,/,/
COc1ccc(-c2cc(-c3cc(C)ccc3O)[nH]n2)cc1,1.2*,2.2,2.8,7.6*,7.6,0.4,2.9
CNC(C)C(=O)NC(C(=O)N1CCCC1C(=O)Nc1cccc2ncccc12)C(C)C (stereo not drawn),-1.7,/,/,-0.1,-4.2,/,/
O=C(O)c1cc2c(ccc3ccccc32)o1,-1.3,0.5,-0.9,0.6,3.5,/,/
O=C1CCC(=O)N1c1ccc(S(=O)(=O)Nc2ccc(Br)cc2)cc1,-1.0,0.2,-0.6,-1.1,-1.9,/,/
Clc1ccc2nc(-c3ccc(Br)s3)cn2c1,1.0*,3.5,-2.1,14.9*,11.2*,1.4,18.8*
C[C@@H]1ON(C)[C@H]2C[C@H]3c4[nH]c5c(-c6ccccc6)cccc5c4CCN3C[C@@H]12,-0.4,-0.9,/,-1.4,0.2,/,/
Nc1cccc2c1C(=O)N(CCOc1ccccc1F)C2=O,1.9*,2.6,0.5,18.0*,10.9*,1.6,18.4*
C=CCN1CCN(C(=O)c2oc3ccccc3c2C)CC1,-0.8,0.5,-0.1,7.5*,0.4,-0.2,1.8
O=C1c2ccccc2NC(c2ccc(-c3ccc(C(F)(F)F)cc3)o2)N1O (stereo not drawn),-1.5,-1.1,3.2,-1.5,0.7,/,/
